Measured values: PubChem BioAssay AID641 (Vanderbilt High Throughput Screening Facility, 2007)
About 3,400 (5.9%) of roughly 58,000 compounds were called active.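 How the source made its calls: active means luminescence count or its row- and column-corrected plate score outside the 99.7% band of the plate's sample wells, on either side; inactive means the rest.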 This excerpt belongs to a sample that is enriched for actives.

These compounds were tested against D(1A) dopamine receptor (Homo sapiens) (UniProt P21728) (assay: D1 CRE-luciferase signal change, two-sided – cell-based, HEK293 D1, dopamine EC30, D1 allosteric modulator project, primary screen (AID 641)). Conditions: dopamine EC30 potentiation, at 10 µM, actives deviate in either direction.
D(1A) dopamine receptor (Homo sapiens), sequence (P21728 whole entry, looked up): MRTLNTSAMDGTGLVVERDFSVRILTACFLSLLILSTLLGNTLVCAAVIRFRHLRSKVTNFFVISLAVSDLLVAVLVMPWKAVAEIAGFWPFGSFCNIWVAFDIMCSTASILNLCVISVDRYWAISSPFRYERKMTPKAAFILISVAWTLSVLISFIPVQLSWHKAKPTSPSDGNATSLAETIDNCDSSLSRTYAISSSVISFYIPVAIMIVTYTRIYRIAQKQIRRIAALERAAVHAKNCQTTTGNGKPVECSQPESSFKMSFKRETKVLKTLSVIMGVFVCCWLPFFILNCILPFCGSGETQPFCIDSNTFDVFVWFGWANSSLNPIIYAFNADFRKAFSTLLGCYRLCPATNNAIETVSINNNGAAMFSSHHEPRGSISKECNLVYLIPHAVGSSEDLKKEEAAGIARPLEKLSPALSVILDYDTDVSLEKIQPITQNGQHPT

B-score, active:
COc1ccc(Nc2cc(C)nc(-n3nc(C)cc3C)n2)cc1 7.36
CCOc1cc(C(=O)N2CCc3cc(OC)c(OC)cc3C2)ccc1OC(F)F 15.1
COc1ccc(-c2cc(C(F)(F)F)nc(S(C)(=O)=O)n2)cc1OC 6.58
CCCc1nc(-c2ccccc2O)n(-c2ccccc2)n1 8.71
CCn1c(=N)c(S(=O)(=O)c2ccc(F)cc2)cc2c(=O)n3ccccc3nc21 4.93
CCC(=O)NC(=Nc1nc2ccccc2s1)NC(=O)CC 11.5
CCOC(=O)c1cc(C)sc1NC(=O)C1CCC1 7.64
C/C(Cl)=C\Cn1c(Nc2cccc(C)c2)nc2c1c(=O)n(C)c(=O)n2C 13.2
CC(C)OCCCNc1ncnc2c1[nH]c1ccc(F)cc12 -3.37
CCn1cc(C(=O)NCC2COc3ccccc3O2)c2cc(OC)c(OC)cc2c1=O (stereo unspecified) 5.22
Nc1ccc(S(=O)(=O)NC(=O)c2ccccc2)cc1 31.8
CC(C)C1C2=C(CC(C)(C)CC2=O)ON1c1ccccc1 (stereo unspecified) 6.74
O=C(CSc1nnc2scc(-c3ccc(F)cc3)n12)NCc1ccco1 6.74
O=C(Nc1ccc2c(c1)OCCO2)C1CCCN(c2ncccn2)C1 (stereo unspecified) -3.93
COC(=O)C1=C(C)NC2=C(C(=O)c3ccccc32)C1c1ccc(-c2ccc(C(=O)O)cc2)o1 (stereo unspecified) 6.14
Cn1c(/C(C#N)=C2/CCCCCN2)nc2ccccc21 11.4
CC1CCN(c2nc3c(c(=O)[nH]c(=O)n3C)n2CCCc2ccccc2)CC1 3.73
O/N=C(\c1ccc2c(c1)OCCO2)C1CCCCC1 8.96
Cc1cc(C)c2c(n1)nn1c(-n3ccnc3)cc(C)nc21 5.98
COC(=O)c1ccccc1NC(=O)C1CCN(S(=O)(=O)c2cc(OC)ccc2OC)CC1 16.9
CCc1ccc2oc(-c3ccc(N)cc3)nc2c1 -5.51
CC(=O)OC(C)C[N+](C)(C)C (stereo unspecified) 6.75

B-score, inactive:
COc1ccc(C(=O)NCCc2ccc(S(N)(=O)=O)cc2)cc1OC -0.0032
O=C(NCCCNCc1ccccc1)c1ccc(/C=N/O)nc1 -0.581
O=C(Nc1c(Cl)cccc1Cl)C1CCC1 -0.785
CNC(=O)c1c(NC(=O)c2ccc(S(=O)(=O)N3CCOCC3)cc2)sc2c1CCC2 0.787
CCOC(=O)C1=C(C)NC(C)=C(C(=O)OCC)C1c1ccccn1 -0.891
Cc1ccccc1CN1CCN(CC(=O)NCc2ccccn2)C1=O -0.577
CCCc1nc2ccccc2c(C(=O)OCc2nnc(-c3cc(OC)c(OC)c(OC)c3)o2)c1CC 2.19
Cn1c(=O)[nH]c(=O)c2c1nc(N1CCN(CCO)CC1)n2CCSc1nc2ccccc2s1 0.525
COc1ccc(OC)c2c1sc(=NC(=O)CN1C(=O)CCC1=O)n2C 2.86
O=C1CCCN1CCCNc1ncnc2c1[nH]c1ccccc12 -0.02
CC(C)(C)n1nnnc1C(c1ccc2ncccc2c1)N1CCSCC1 (stereo unspecified) -0.519
CCOc1cc(CN2CCN(C(=O)CC(C)C)CC2)ccc1OC 0.0601
COc1ccc(OC)c2[nH]c(=O)c(CCNC(=O)C(C)(C)C)cc12 -0.197
Cc1cccc2cc(C#N)c(N3CCCC3)nc12 -0.4
COC(=O)C(C)Sc1ccc2nnc(-c3cccc(F)c3)n2n1 (stereo unspecified) 0.378
O=C(NCc1ccc2c(c1)OCO2)C1CCCN(S(=O)(=O)c2cccs2)C1 (stereo unspecified) -0.0139
O=C(c1cc(-c2cccc(O)c2)on1)N1CCc2ccccc2C1 -0.88
OC(COc1ccccc1)Cn1cc(Br)cn1 (stereo unspecified) -0.000319
Cc1ccc(N2C(=O)CC(NCc3ccc4c(c3)OCO4)C2=O)cc1Cl (stereo unspecified) 0.36
CC1CCc2c(sc3c2C2=NS(=O)(=O)CCN2C=N3)C1 (stereo unspecified) 1.19
Cc1ccc(N2C(=O)c3oc4ccccc4c(=O)c3C2c2cccnc2)nc1 (stereo unspecified) 0.194
COc1ccccc1NC(=O)CSc1nnc(Cc2cccn2C)n1-c1ccc(F)cc1 -0.801
COC(=O)C(C)Sc1nc2c(c(=O)n(C)c(=O)n2C)n1Cc1cccc(C)c1 (stereo unspecified) 0.892
CC(=O)Nc1ccc(N2CCOCC2)c(C(=O)Nc2cccc(C)c2)c1 -0.395
O=C(Cn1nc(Cc2cccnc2)c2ccccc2c1=O)NCC1COc2ccccc2O1 (stereo unspecified) 0.362
CC1(C)CC(=O)c2sc(N)nc2C1 -0.282
CC(=O)NCCc1ccc(S(=O)(=O)N(C)C2CCS(=O)(=O)C2)cc1 (stereo unspecified) 1.13
CCOc1ccccc1NC(=O)C1CCN(S(=O)(=O)c2c(C)nn(C)c2C)CC1 -0.536
CC(C)(C)NC(=O)C(c1ccncc1)N(C(=O)CNC(=O)c1ccco1)c1ccc2c(c1)OCO2 (stereo unspecified) 1.5
CCOC(=O)c1sc(NC(=O)CSc2ncccn2)c(C#N)c1C 1.81
CS(=O)(=O)N(CC(=O)N1CCOCC1)c1ccc2c3c(cccc13)CC2 1.66
Cc1ccc2nc(NCCCNC(=O)c3cnccn3)c(C#N)cc2c1 0.787
O=S(N1CCCCCC1)C12CC3CC(CC(C3)C1)C2 (stereo unspecified) -1.48
CCOC(=O)c1cc2ccccc2nc1C 0.135
Cc1ccc(C(c2sc3nc(C)nn3c2O)N2CCN(c3ccc(F)cc3)CC2)cc1 (stereo unspecified) -1.2
O=c1cccc(-c2ccc(Br)cc2)o1 1.11
COCCCNC(=O)c1c(F)c(F)c(F)c(F)c1F -0.712
CCOC(=O)Cc1c(C)nc2c(C#N)c(C)nn2c1C -0.671
CCOc1ccc(-c2nnn(CC(=O)N3CCN(c4ccc(F)cc4)CC3)n2)cc1OCC -0.401
c1nc(COc2nsnc2N2CCOCC2)cs1 1.59
COc1cc2[nH]c(=S)n(Cc3ccc(C)o3)c(=O)c2cc1OC 2.05
COc1ccc(C(=O)N2CCC(C(=O)Nc3cccc(C)c3)CC2)cc1OC -0.521
OC(COc1cccc(OCC(O)CN2CCCC2)c1)CN1CCCC1 (stereo unspecified) -0.368
O=C(O)COc1nsnc1N1CCOCC1 0.787
O=C(CSc1nnc(-c2cccs2)n1-c1ccccc1)NCc1ccco1 0.124
O=C(Nc1cccc(F)c1)c1ccc(S(=O)(=O)N2CCCC2)cc1 -0.728
COCCNC(=O)COc1ccc(C)c(C)c1 0.751
COC(=O)c1ccccc1NC(=O)CSc1ccccn1 3.05
C=CCn1c(SCc2csc(C)n2)nc2scc(-c3ccc(C)o3)c2c1=O -0.492
COc1ccc(-c2nc(CS(=O)CC(=O)N3CCc4ccccc4C3)c(C)o2)cc1 (stereo unspecified) -0.182
CC(=O)NCC(=O)N(C)C(C(=O)Nc1ccc2c(c1)OCCO2)c1ccccc1 (stereo unspecified) 1.86
CCC(C)n1[nH]c(=O)cc1N (stereo unspecified) -0.0177
COC(=O)c1nc(NC(=O)c2ccc(Cl)cc2)n[nH]1 -0.0452
O=C(O)[C@@H]1CCCN1c1ncnc2sc3c(c12)CCC3 -0.0144
CCCN1C(=O)C(NS(=O)(=O)c2ccc(N)cc2)(C(F)(F)F)C(C(=O)OC)=C1C (stereo unspecified) -0.0535
Cc1ccc(-c2noc(-c3ccccc3C(=O)NCC3CCCO3)n2)cc1 (stereo unspecified) -0.376
O=C(CSC1=NCCS1)Nc1nc(-c2ccccc2)cs1 2.09
O=c1c2ccccc2nc(CSc2nnnn2-c2ccccc2)n1-c1ccccc1 0.263
O=C1C(C=NCC2CCCO2)=C(O)c2ccccc21 (stereo unspecified) -0.132
CCNC(=O)CCc1nc(-c2ccc(C(C)(C)C)cc2)no1 -0.735
Cc1nnc(SCC(=O)NCc2ccccc2)s1 0.474
COc1ccc(C(=O)Nc2nncs2)c(OC)c1 -0.602
Cn1cccc1C(=O)NC(=O)COC(=O)Cc1coc2ccc3ccccc3c12 -0.19
CCCc1nc(SCC(=O)Nc2ccccc2OC)c2c(=O)n(C)c(=O)n(C)c2n1 1.18
Cc1nnc(NC(=O)CSc2nccn2-c2cccc(C)c2C)s1 -0.587
CS(=O)(=O)NCc1ccc(C(=O)NCc2ccccc2)cc1 0.452
C=CCNC(=O)C1CC=CCC1C(=O)O (stereo unspecified) 0.00169
CC(C)c1nc(-c2ccccn2)no1 -0.397
CCCN1CCN(CCCNC(=O)CN2C(=O)COc3ccccc32)CC1 -0.525
Cc1ccc(S(=O)(=O)C2(S(=O)(=O)c3ccc(C)cc3)CCCC2)cc1 0.0184
O=C(Nc1nc2cc3c(cc2s1)OCCO3)c1cccc(S(=O)(=O)N2CCOCC2)c1 -0.542
C=CCc1cccc2cc(C(=O)N3CCN(C(=O)OCC)CC3)c(=O)oc12 -0.147
COc1ccc(N2CCN(CCNC(=O)CCN3C(=O)COc4ccccc43)CC2)cc1 -0.0397
COC(=O)C1C(=O)c2c([nH]c(C(=O)OCCSC)c2C)CC1C (stereo unspecified) 0.0229
C1=C(CCNc2ncnc3c2cnn3-c2ccccc2)CCCC1 -1.37
Cc1cc(C(F)(F)F)nn1CC(=O)N1CCCC1 0.971
COCCNC(=O)Cn1cc2c(n1)CCCCC2 -0.978
Cc1cccc(N2CCN(Cc3c(C)n(C)n(-c4ccccc4)c3=O)CC2)c1C -0.359
O=C(COC(=O)c1ccc(Oc2ccccc2)cc1)Nc1nnc(-c2ccccc2)o1 -1.16
